# SIAE primary – human SIAE inhibition, primary screen; Q9HAT2; SIAE FP-Rh probe binding, fluorescence polarization; inhibition, % at 9.66 µM; hit rate 0.69% among 370,000; AID 1053197;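 active = inhibition above a cutoff: mean of compounds within the control limits plus 3 SD of those, cut at about 17% in these data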;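 also: 0% = plate median of compound wells and 100% = probe without SIAE protein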
# Target sequence (Q9HAT2 whole entry, looked up): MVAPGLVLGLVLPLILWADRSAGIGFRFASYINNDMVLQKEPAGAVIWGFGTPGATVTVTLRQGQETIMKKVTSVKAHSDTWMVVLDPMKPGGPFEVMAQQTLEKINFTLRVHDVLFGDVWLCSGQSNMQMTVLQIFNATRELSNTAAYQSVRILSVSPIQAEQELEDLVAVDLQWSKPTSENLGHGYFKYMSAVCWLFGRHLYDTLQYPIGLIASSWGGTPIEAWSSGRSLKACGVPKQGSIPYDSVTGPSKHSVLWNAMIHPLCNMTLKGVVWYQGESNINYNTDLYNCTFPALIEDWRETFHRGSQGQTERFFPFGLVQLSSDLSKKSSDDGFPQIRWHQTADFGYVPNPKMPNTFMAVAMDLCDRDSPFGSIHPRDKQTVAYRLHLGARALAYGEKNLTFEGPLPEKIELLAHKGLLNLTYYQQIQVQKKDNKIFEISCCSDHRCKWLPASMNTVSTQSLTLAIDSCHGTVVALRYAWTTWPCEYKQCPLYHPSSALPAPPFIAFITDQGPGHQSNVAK
# Fam108B counter – counter-screen for RBBP9 inhibitors: inhibitors of mouse Fam108B | recombinant Fam108B, FP-Rh probe fluorescence polarization | inhibition, % at 9.51 µM | AID 1947 | hit rate 0.33% among 300,000;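 active = inhibition above the screen mean inhibition plus 3 SD, computed separately per campaign, cut at about 18% in these data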;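 also: inhibitors lower polarization as less probe binds the enzyme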
# PME-1 inh – blocks human protein phosphatase methylesterase 1 | recombinant PME-1, FP-Rh probe fluorescence polarization | Q9Y570 | AID 2130 | hit rate 0.53% among 320,000 | inhibition, % at 5.9 µM;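 active = inhibition above the campaign mean of all compounds plus 3 SD, cut at about 26% in these data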;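 also: competitive labeling of PME-1 active site by serine hydrolase directed probe; 0% = PME-1 with DMSO and 100% = wells lacking PME-1 enzyme; inhibitors block probe labeling so polarization falls and inhibition rises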
# PAD4 FP inh – inhibitors of human PAD4; Q9UM07; recombinant PAD4, RCA probe fluorescence polarization; inhibition, % at 6.36 µM; hit rate 0.41% among 330,000; AID 485272;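 active = percent inhibition above a cutoff equal to the mean of all tested compounds plus 3 SD, cut at about 15% in these data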;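 also: 0% = PAD4 with RCA probe and DMSO and 100% = probe without PAD4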
# PRMT1 FP inh – blocks human protein arginine methyltransferase 1. hit rate 1.3% among 370,000. Q99873. recombinant PRMT1, activity-based probe fluorescence polarization. inhibition, % at 2.79 µM;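 active = inhibition above about 21% made by adding two undisclosed values, limit read from the data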
# TCR CD3 inh – inhibitors of human TCR-CD3 interaction; TAMRA-labeled TCR probe fluorescence, biochemical; inhibition, % at 9.4 µM; hit rate 0.37% among 360,000; AID 651800;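 also: recombinant mutant TCR 2C K166C tagged with TAMRA read by polarization; 0% = receptor in buffer alone and 100% = receptor with positive control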
# BSA probe FL – interferes with TAMRA-BSA probe, flagging TCR-CD3 hits; shares compounds with TCR CD3 inh; TAMRA-labeled BSA probe fluorescence counterscreen; inhibition, % at 9.4 µM; hit rate 10% among 1,200; AID 652035; in the data active = inhibition above about 23%;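 also: 0% = buffer low control and 100% = reference high control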
# TCR-CD3 conf – confirmation of human TCR-CD3 interaction inhibitors; inhibition, % at 9.4 µM; shares compounds with TCR CD3 inh; TAMRA-labeled TCR probe fluorescence binding assay; hit rate 48% among 1,200
# PRMT1 confirm – confirmation of human PRMT1 inhibitors; hit rate 42% among 3,300; AID 687036; shares compounds with PRMT1 FP inh; recombinant His-PRMT1, activity-based probe fluorescence polarization; inhibition, % at 2.79 µM;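 active = mean inhibition across replicates above the hit cutoff derived for the earlier primary screen, cut at about 22% in these data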
# * hit, by the source's call; x = no result given. An excerpt weighted towards active compounds, which were near 2.6% of everything screened. Rule as the data show it, unless noted: active = inhibition above about 19%; inactive = the rest.
SMILES,SIAE primary,Fam108B counter,PME-1 inh,PAD4 FP inh,PRMT1 FP inh,TCR CD3 inh,BSA probe FL,TCR-CD3 conf,others
CCOC(=O)C1=C(CC)Nc2ccccc2N=C1NC(=O)Nc1ccc(Cl)c(Cl)c1,-101,-55,-143,-6,-3,79*,20,54*,
C=CCN(CC#Cc1ccc(C)cc1)Cc1ccc(OC)cc1OC,-4,x,x,x,-3,x,x,x,
COc1ccc(CC(=O)NC2CCCCN(Cc3ccc(Cl)cc3)C2=O)cc1OC (stereo not given),0,x,x,x,7,x,x,x,
CCN1Cc2nnn(CC3CCCCC3)c2-c2ccccc2S1(=O)=O,2,x,x,x,0,x,x,x,
Oc1ccc(-c2n[nH]c(=S)n2Cc2ccco2)cc1,2,2,10,4,5,-6,x,x,
COc1cc(-c2csc(N3CCC(C(N)=O)CC3)n2)cc(OC)c1OC,2,x,x,x,-2,x,x,x,
COC(=O)[C@@]1(Cc2ccc(OC)cc2)[C@H]2c3cc(C(=O)N4CCCC4)n(Cc4ccc(C)o4)c3C[C@H]2CN1C(=O)c1ccccc1,-2,x,x,x,39*,60*,0,-3,PRMT1 confirm=3
COc1ccc(C(=O)OCCCN(C)C2CN(Cc3cn(Cc4ccc([N+](=O)[O-])cc4)nn3)S(=O)(=O)C2)cc1OC (stereo not given),5,x,x,x,4,x,x,x,
O=C(N/N=C/c1ccoc1)c1cc(O)cc(O)c1,9,12,0,-1,10,20*,-4,23*,
O=C1CC(N(O)c2ccccc2)C(=O)N1c1ccc(Cl)c(Cl)c1 (stereo not given),7,-2,22,17*,12,24*,6,3,
COc1ccc(OC)c(N2C(=NC(=O)C3CCCCC3)SC3CS(=O)(=O)CC32)c1 (stereo not given),2,-4,3,3,4,41*,-1,4,
Cc1ccc(C(=O)Nc2cccc([N+](=O)[O-])c2)cc1S(=O)(=O)Nc1ccc(NC(=O)c2ccccc2)cc1,-50,-20,-32,-5,0,30*,10,23*,
Cc1cccc(NC(=S)NNC(=O)c2ccc(O)cc2O)c1C,3,3,-3,-4,4,52*,-6,37*,
O=C1C(=Cc2cn(-c3ccccc3)nc2-c2ccc(OCc3ccccc3)cc2)SC(=S)N1CCS(=O)(=O)O,-97,x,x,x,43*,26*,1,19*,PRMT1 confirm=5
CC(C)c1ccc(N2C(=O)/C(=C/N(C)C)SC2=S)cc1,-88,-21,-2,-93,26*,67*,150*,132*,PRMT1 confirm=20
N#Cc1c(SCC(=O)Nc2nccs2)sc2c(O)cc(=O)[nH]c12,-18,5,-39,-18,51*,20*,-13,15,PRMT1 confirm=27*
COc1ccc2c(c1)C[C@@H](CON1C(C)(C)CCCC1(C)C)N2S(=O)(=O)c1ccc(C)cc1,-2,x,x,x,-3,x,x,x,
CN=c1scc(-c2cccs2)n1/N=C/c1ccc(O)c(O)c1O,13,2,31*,-7,40*,28*,-20,23*,PRMT1 confirm=38*
N#Cc1c(SCC(=O)Nc2nc3ccccc3s2)sc2c(O)cc(=O)[nH]c12,-42,x,-8,-18,52*,19*,-14,15,PRMT1 confirm=7
O=C(N/N=C/c1c(O)n(Cc2ccco2)c(=O)[nH]c1=O)c1ccccc1,15,3,-4,0,33*,23*,-2,20*,PRMT1 confirm=0
O=C(COC(=O)C1COc2ccccc2O1)NC1CCS(=O)(=O)C1 (stereo not given),1,-1,3,3,3,6,x,x,
OC[C@H]1CC[C@@H]2O[C@H](CCc3ccc(-c4ccc(F)cc4)cc3)[C@H](n3cc(C4CC4)nn3)C[C@@H]2O1,0,x,x,x,-5,x,x,x,
CCCSc1nnc(NC(=O)CSc2sc3c(O)cc(=O)[nH]c3c2C#N)s1,-38,6,-25,-9,34*,31*,-18,12,PRMT1 confirm=15
O=S(=O)(O)c1cc(O)c(N=Nc2ccc(O)cc2O)c2ccccc12,11,x,x,x,44*,150*,171*,130*,PRMT1 confirm=43*
Nc1ccn([C@@H]2O[C@H](C(=O)N[C@H](Cc3ccccc3)C(=O)N3CCN(CCO)CC3)[C@@H](O)[C@H]2O)c(=O)n1,5,x,x,x,3,0,x,x,
SMILES,SIAE primary,Fam108B counter,PME-1 inh,PAD4 FP inh,PRMT1 FP inh,TCR CD3 inh,BSA probe FL,TCR-CD3 conf,others
c1ccc(-c2cccc3[nH]cc(-c4ccccc4)c23)cc1,5,x,x,x,-2,x,x,x,
Nc1cc(=O)[nH]c(SCc2nnnn2-c2ccc(Cl)cc2)n1,14,-1,-6,1,4,7,x,x,
CC12CCC(C(=O)N(CSC(=S)N/N=C\c3ccccc3O)C1=O)C2(C)C (stereo not given),3,3,-1,-3,25*,32*,-10,20*,PRMT1 confirm=3
Cc1ccc(NC(=O)NNC(=O)c2cc3ccccc3cc2O)cc1C,1,-5,2,-3,3,21*,-4,17,
N#Cc1ccc(CC(=O)c2ccccc2)[nH]c1=O,7,x,x,x,29*,60*,16,9,PRMT1 confirm=0
C/C(=C\C(=O)c1ccc(Br)cc1)NNC(=O)c1ccc(O)cc1,1,-4,-5,5,4,35*,-12,27*,
COc1ccc(NC(=O)CCCNC(=O)Cn2cnc3sc(C)c(C)c3c2=O)c(OC)c1,-3,0,0,5,0,72*,-4,1,
CC(C)NC(=O)[C@]1(C#N)CC(=O)N(C)[C@@H]1c1ccccc1,8,x,x,x,0,x,x,x,
N#Cc1ccc(/C=C2\CC3(OC(=O)c4cccc(F)c4)CCCN2C3)cc1 (stereo not given),1,x,x,x,-2,x,x,x,
CCN(Cc1ccccc1)C(=O)CCCN1C(=O)COc2ccc(C)cc21,-2,x,x,x,-2,x,x,x,
CC(=O)c1ccc([C@H](O)[C@@H](C(=O)N(C)c2ccccc2)C2CC2)cc1,9,x,x,x,-1,x,x,x,
O=C(NNC(=O)c1ccccc1O)c1ccc(Cl)c(S(=O)(=O)N2CCc3ccccc32)c1,-1,4,6,-5,2,28*,-6,16,
Fc1c(-c2ccc3ncnc(NCc4cccs4)c3c2)ccc2c1OCO2,-45,x,x,x,-2,x,x,x,
c1ccc(-c2cc3nc(NCC4CC4)nc(NCC4CCCCC4)c3s2)cc1,5,x,x,x,1,2,x,x,
CCOC(=O)c1ccc(CC(=O)c2ccc(O)c(O)c2O)o1,3,x,x,x,43*,21*,-15,21*,PRMT1 confirm=7
Cc1cc(/C=N/NC(N)=S)c(O)c(/C=N/NC(N)=S)c1,13,9,0,3,75*,25*,1,15,PRMT1 confirm=82*
Cn1c(=O)oc2cc(S(=O)(=O)N3CCC(C(=O)N4CCN(c5ccccc5)CC4)CC3)ccc21,12,0,-2,-2,-2,2,x,x,
